# Measurements from PubChem BioAssay (NCI).
# The panel holds about 79,000 compounds, 15% with a hit somewhere; the sample as a whole holds those more often. A number with no mark means an inactive call. Calls of active or inactive are those of the source. Cut-off read from the data, not from the text of the source: active = growth inhibition above about 70%; inactive = the rest.
# Legend:
# [1] = NCI Yeast Anticancer Drug Screen. Data for the wt1 strain (AID 149);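 note: 0% = growth of vehicle-treated wt1 cultures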; conditions: S. cerevisiae wt1 strain (SPY 50644) growth inhibition, active compounds read high
# Procedure, shortened: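 wt1 yeast, compound-treated; % growth inhibition vs vehicle control.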
# [2] = NCI Yeast Anticancer Drug Screen. Data for the rad50EPP+ strain (AID 151);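 note: 0% = growth of vehicle-treated control cultures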; conditions: S. cerevisiae rad50 mutant strain, active compounds read high
# Procedure, shortened: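 Strain rad50EPP+; compound exposure; % growth inhibition vs vehicle.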
# [3] = NCI Yeast Anticancer Drug Screen. Data for the rad50 strain (AID 155);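 note: 0% = growth of vehicle-only cultures of the same strain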; conditions: S. cerevisiae rad50 strain growth inhibition, active compounds read high
# Procedure, shortened: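 Genetically altered yeast (DNA repair pathway); compound treatment; growth inhibition vs vehicle ctrl.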
# [4] = NCI Yeast Anticancer Drug Screen. Data for the mec2-1 strain (AID 157); conditions: S. cerevisiae mec2-1 strain, active compounds read high
# Procedure, shortened: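 Cells of the genetically defined mec2-1 yeast strain are incubated with test compound. Inhibition of growth is calculated against vehicle-treated controls.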
# [5] = NCI Yeast Anticancer Drug Screen. Data for the rad14 strain (AID 159);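 note: 0% = growth of vehicle-treated control cultures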; conditions: S. cerevisiae rad14 strain growth inhibition, active compounds read high
# Procedure, shortened: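 Test compounds were applied to a repair-deficient yeast strain. Its growth was then compared with that of cultures given vehicle alone, and inhibition was expressed relative to those controls.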
# [6] = NCI Yeast Anticancer Drug Screen. Data for the sgs1 mgt1 strain (AID 161);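 note: 0% = growth of cultures given vehicle only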; conditions: S. cerevisiae sgs1 mgt1 strain, active compounds read high
# Procedure, shortened: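 Inhibition of yeast growth, normalised to vehicle-treated controls, is reported for a strain bearing genetic alterations in DNA damage repair.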
# [7] = NCI Yeast Anticancer Drug Screen. Data for the CLN2oe strain (AID 163);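 note: 0% = growth of vehicle-only control cultures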; conditions: S. cerevisiae CLN2oe strain, active compounds read high
# Procedure, shortened: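 Strain altered in cell-cycle control, incubated with compound; growth compared to solvent-treated controls.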
# [8] = NCI Yeast Anticancer Drug Screen. Data for the cln2 rad14 strain (AID 165);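 note: 0% = growth equal to vehicle treated cultures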; conditions: S. cerevisiae cln2 rad14 strain, active compounds read high
# Procedure, shortened: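 The screen exposed genetically defined yeast (cln2 rad14) to test compounds and scored growth inhibition relative to vehicle-treated controls.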
# [9] = NCI Yeast Anticancer Drug Screen. Data for the wt2 strain (AID 169);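 note: 0% = growth of vehicle-treated yeast cultures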; conditions: S. cerevisiae wt2 strain growth inhibition, active compounds read high
# Procedure, shortened: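 Steps: yeast strain treated with compound; growth recorded; inhibition calculated relative to cultures given vehicle alone.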
# [10] = NCI Yeast Anticancer Drug Screen. Data for the sgs1 strain (AID 173);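 note: 0% = growth of vehicle-only control cultures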; conditions: S. cerevisiae sgs1 mutant, active compounds read high
# Procedure, shortened: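 Inhibition of yeast growth served as the measure. The mutant strain was treated with each compound, and growth was normalised to cultures receiving vehicle alone.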
# [11] = NCI Yeast Anticancer Drug Screen. Data for the mlh1 rad18 strain (AID 175); conditions: S. cerevisiae mlh1 rad18 strain growth inhibition, active compounds read high
# Procedure, shortened: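 Compound-treated yeast growth, normalised to vehicle controls. Strain bears defined DNA repair mutations.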
# [12] = NCI Yeast Anticancer Drug Screen. Data for the rad18 strain (AID 177); conditions: S. cerevisiae rad18 mutant growth inhibition, active compounds read high
# Procedure, shortened: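 Inhibition values reflect reduced yeast growth compared with vehicle-treated controls, using a strain engineered with a DNA damage repair defect.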
# [13] = at 5.0 µM (retest, dose inferred, filed as 0.5)
# [14] = at 50.0 µM (retest, dose inferred, filed as 5.0)
compound,measurement,setting,value
O=S1(=O)c2ccccc2N=C(c2ccccc2Cl)CC1c1ccc(F)cc1 (stereo not given),growth inhibition,[1]; at 1.2 µM,0%
same,growth inhibition,[1]; at 3.7 µM,-4%
same,growth inhibition,[1]; at 11.0 µM,25%
same,growth inhibition,[1]; at 33.0 µM,36%
same,growth inhibition,[1]; at 100.0 µM,8%
same,growth inhibition,[2]; at 1.2 µM,-23%
same,growth inhibition,[2]; at 3.7 µM,-22%
same,growth inhibition,[2]; at 11.0 µM,0%
same,growth inhibition,[2]; at 33.0 µM,15%
same,growth inhibition,[2]; at 100.0 µM,24%
same,growth inhibition,[3]; at 1.2 µM,-39%
same,growth inhibition,[3]; at 3.7 µM,-34%
same,growth inhibition,[3]; [13],-7%
same,growth inhibition,[3]; at 11.0 µM,-18%
same,growth inhibition,[3]; at 33.0 µM,17%
same,growth inhibition,[3]; [14],29%
same,growth inhibition,[3]; at 50.0 µM,18.3%
same,growth inhibition,[3]; at 100.0 µM,13%
same,growth inhibition,[4]; at 1.2 µM,-52%
same,growth inhibition,[4]; at 3.7 µM,-27%
same,growth inhibition,[4]; [13],-22%
same,growth inhibition,[4]; at 11.0 µM,-29%
same,growth inhibition,[4]; at 33.0 µM,0%
same,growth inhibition,[4]; [14],-10%
same,growth inhibition,[4]; at 50.0 µM,-10.2%
same,growth inhibition,[4]; at 100.0 µM,-27%
same,growth inhibition,[5]; at 1.2 µM,-32%
same,growth inhibition,[5]; at 3.7 µM,-47%
same,growth inhibition,[5]; at 11.0 µM,-25%
same,growth inhibition,[5]; at 33.0 µM,-3%
same,growth inhibition,[5]; at 100.0 µM,-6%
same,growth inhibition,[6]; [13],-5%
same,growth inhibition,[6]; [14],-8%
same,growth inhibition,[6]; at 50.0 µM,61%
same,growth inhibition,[7]; at 1.2 µM,-9%
same,growth inhibition,[7]; at 3.7 µM,-8%
same,growth inhibition,[7]; at 11.0 µM,-10%
same,growth inhibition,[7]; at 33.0 µM,-1%
same,growth inhibition,[7]; at 100.0 µM,-13%
same,growth inhibition,[8]; [13],17%
same,growth inhibition,[8]; [14],16%
same,growth inhibition,[8]; at 50.0 µM,31.5%
same,growth inhibition,[9]; at 1.2 µM,-6%
same,growth inhibition,[9]; at 3.7 µM,-8%
same,growth inhibition,[9]; at 11.0 µM,-20%
same,growth inhibition,[9]; at 33.0 µM,7%
same,growth inhibition,[9]; at 100.0 µM,25%
same,growth inhibition,[10]; at 1.2 µM,-7%
same,growth inhibition,[10]; at 3.7 µM,8%
same,growth inhibition,[10]; at 11.0 µM,-15%
same,growth inhibition,[10]; at 33.0 µM,17%
same,growth inhibition,[10]; at 100.0 µM,33%
same,growth inhibition,[11]; [13],-26%
same,growth inhibition,[11]; [14],81% (active)
same,growth inhibition,[11]; at 50.0 µM,72.5% (active)
same,growth inhibition,[12]; at 1.2 µM,-3%
same,growth inhibition,[12]; at 3.7 µM,2%
same,growth inhibition,[12]; at 11.0 µM,18%
same,growth inhibition,[12]; at 33.0 µM,36%
same,growth inhibition,[12]; at 100.0 µM,22%
